# Most compounds without a hit are left out; they make up all but 11% or so of the library.
# ALDH1A1 block = ALDH1A1 (human) enzyme inhibition. Potency, µM (series often up to 75.3 µM), hits mostly inhibitors. 7.3% of 220,000 active. AID 1030. Purified ALDH1A1, NADH fluorescence, propionaldehyde substrate
# PNC assembly inh = inhibitors of perinucleolar compartment assembly; PC3M PTB-GFP, PNC prevalence imaging, 16 h; stronger effect = lower value; AID 2417; 3.1% of 140,000 active; activity change (PNC), negative = inhibition, % at 10 µM;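 active means readout at or below -70, meaning at least 70% loss of cells showing the perinucleolar compartment, a nuclear body marking cancer cells; inconclusive means readout between -30 and a set limit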
#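 PC3M cells stably expressing PTB-GFP, 750–1000 cells/well, treated 16 h at 37 °C with compound (23 nl of library stock), in duplicate. After paraformaldehyde fixation and Hoechst stain, imaged at 20x; PNC prevalence scored by image analysis.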
# JMJD2E inh = JMJD2E (human) inhibition | B2RXH2 | JMJD2E catalytic domain, FDH-coupled NADH fluorescence (FDH is formaldehyde dehydrogenase) | Potency, µM (highest dose often 57.1 µM), actives largely listed as inhibitors | 1.6% of 230,000 active; further: nearly all actives have a fitted effect of over 50% in size
# Target sequence (B2RXH2 1-337 limits assumed): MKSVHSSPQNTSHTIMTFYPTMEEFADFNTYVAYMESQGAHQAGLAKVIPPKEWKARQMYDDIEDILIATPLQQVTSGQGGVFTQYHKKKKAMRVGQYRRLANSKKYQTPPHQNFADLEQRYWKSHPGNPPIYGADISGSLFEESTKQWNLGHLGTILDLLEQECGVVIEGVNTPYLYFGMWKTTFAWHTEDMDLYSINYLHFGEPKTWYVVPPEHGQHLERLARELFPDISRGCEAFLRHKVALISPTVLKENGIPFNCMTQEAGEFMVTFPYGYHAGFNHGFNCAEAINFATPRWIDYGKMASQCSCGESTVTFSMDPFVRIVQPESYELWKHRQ
# HPGD inh = HPGD (human) dehydrogenase inhibition. P15428. purified HPGD, NADH fluorescence kinetic, PGE2 substrate. Potency, µM, actives largely listed as inhibitors. 4.3% of 150,000 active. AID 894
# Target sequence (P15428 whole entry, looked up): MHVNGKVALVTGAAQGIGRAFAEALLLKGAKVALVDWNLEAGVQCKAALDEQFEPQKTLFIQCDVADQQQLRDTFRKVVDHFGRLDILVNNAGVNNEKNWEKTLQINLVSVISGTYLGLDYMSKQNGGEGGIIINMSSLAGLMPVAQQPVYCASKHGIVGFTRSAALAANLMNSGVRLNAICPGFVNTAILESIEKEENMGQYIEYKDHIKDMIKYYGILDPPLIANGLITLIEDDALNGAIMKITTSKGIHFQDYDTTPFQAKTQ
#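 20 nM HPGD preincubated 15 min at room temperature with compound in 50 mM Tris-HCl pH 8, 0.01% Tween 20. Started with 1 mM NAD+ and 30 uM prostaglandin E2; NADH fluorescence (360/450 nm) read 5 times over 30-s intervals, last minus first.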
# A number is an active result; . = inactive; ? = inconclusive; / = no result given; [ ] = remark or other dose. Unless noted, the call rests on the fitted dose curve; in most records, active means well fitted inhibition curve with a large enough effect (not every such curve was filed as active); inconclusive means small, poorly fitted or top-dose-only effect, or another doubt; inactive means no such curve, though single readings can be large or run the other way.
SMILES,ALDH1A1 block,PNC assembly inh,JMJD2E inh,HPGD inh
CCn1ncc(C2=NOC(C(=O)NCc3ccc(Cl)cc3)C2)c1C (centres undefined),.,-82,.,.
CC(C)Cn1cnc2c(SCc3ccc(Cl)cc3Cl)nc(N)nc21,.[13.5 µM],/,/,.
O=C(NNC(=O)C1CC(c2cccnc2)=NO1)Nc1ccccc1F (centres undefined),.,/,.,/
COc1ccc(Cn2nnnc2CN2CCc3ccccc3C2)cc1,11µM,.,.,.
O=C(NC(=S)Nc1ccc(S(=O)(=O)N2CCCCC2)cc1)c1ccc(Cl)cc1,0.5µM,?,.,?
Cc1nn(C)cc1CN(C)C(=O)CCc1nnc(CCC2CCCCC2)o1,.,/,.,/
O=C(Oc1cccc(NC(=O)c2ccco2)c1)c1ccc(Br)c(S(=O)(=O)N2CCCCC2)c1,.,.,.,?
CCOC(=O)N1CCN(C(=O)c2ccc3c(=O)n(-c4cc(OC)ccc4OC)c(=S)[nH]c3c2)CC1,.,/,.,/
CCOC(=O)c1nc(NCc2cccc(OC)c2)c2ccccc2n1,.,/,.,/
COC(=O)c1cccc(C23CC4(C2)[C@H](CN(Cc2ccc(C(F)(F)F)cc2)[C@@H]4c2ccccc2)C3c2ccccc2)c1 (some centres undefined),.,/,.,.
COc1cc(Cl)c(C)cc1NC(=O)COC(=O)c1cc[n+]([O-])cc1,16µM,/,.,/
COc1cc(OC)c(C(=O)OCC(=O)NCCc2ccccc2)cc1OC,.,/,.,/
COc1ccc(S(=O)(=O)N2CCCCCC2)cc1C(=O)OCc1c(C)noc1C,14µM,.,.,.
CCCOC1CCCN(Cc2nc(-c3ccc(C(=O)OC)cc3)no2)C1 (centres undefined),/,/,.,/
CCOc1cc(/C=C(/NC(C)=O)C(=O)O)cc(Cl)c1OCc1cccc(Br)c1,/,/,.,/
CCCCCCSc1ncc(C#N)c(N)n1,.,.,?,.
CC(C)(C)c1ccc(Cn2ccc(-c3ccc4c(c3)OCO4)n2)cc1,3.98µM,.,.,.
Cc1nn(-c2cccc(Cl)c2)c(Cl)c1/C=N/NC(=O)c1cccnc1,.,-86,.,.
O=C(NNC(=S)NC(=O)c1cccs1)c1cccnc1,?,/,.,/
CCOC(=O)c1ccccc1NC(=O)/C=C/C(=O)O,?,.,.,.
COc1ccccc1N(C)S(=O)(=O)c1ccc(C(=O)OCC(=O)Nc2cc(C)on2)cc1,.,/,.,/
CCOC(=O)C1=C(c2cccc(F)c2)NC(=S)NC1C (centres undefined),1.6µM,.,.,.
CN(Cc1nc(Cc2ccccc2F)no1)Cc1cccc2ncccc12,.,/,.,/
CCC(C)Nc1nc(Cl)nc(N(C#N)CN2C(=O)c3ccccc3S2(=O)=O)n1 (centres undefined),12.6µM,/,.,/
CN(C)S(=O)(=O)c1cccc(NC(=O)COC(=O)/C=C/c2ccc([N+](=O)[O-])cc2)c1,?,/,.,/
SMILES,ALDH1A1 block,PNC assembly inh,JMJD2E inh,HPGD inh
CC1(C)Cc2c(c(-c3ccco3)[nH]c(=O)c2C#N)CS1,5.6µM,.,?,14µM
Cn1cc(C2=C(c3cn(CCCSC(=N)N)c4ccccc34)C(=O)NC2=O)c2ccccc21,.,/,.,.
Clc1ccc(-c2nnc(-c3ccco3)nc2N2CCCCC2)cc1,2.2µM,?,.,?
Cn1nc(-c2ccc(C(=O)Nc3cccnc3)cc2)c2ccccc2c1=O,.,.,.,?
O=C(c1ccc(S(=O)(=O)Cc2cc(F)ccc2F)c([N+](=O)[O-])c1)N1CCCC1,8.9µM,/,.,/
O=C(O)c1ccc([N+]2=Cn3c(nc4ccccc43)C2)cc1,.[13.5 µM],/,/,.
CCOC(=O)c1sc(NC(=O)CCN2CCN(CC)CC2)c(C(=O)OCC)c1C,10µM,/,.,/
Nc1[nH]c(=O)ncc1F,.,.,.,.
Cc1ccccc1OCc1n[nH]c(=S)n1Cc1ccccc1,.,.,.,14.1µM
Cn1nnc2sc3c(c2c1=O)CCCC3,13µM,?,.,32µM
O=C(N/C(=C/c1cn(-c2ccccc2)nc1-c1ccccc1)C(=O)N1CCOCC1)c1ccc(Cl)cc1Cl,16µM,.,.,.
CC1CCN(c2ncnc3c2cnn3-c2ccccc2)CC1,?,.,.,28.2µM
CC(C)C[C@@H](CC(=O)N[C@@H](CCCN)CC(=O)N[C@@H]1CCNC[C@H]1C(=O)N[C@H](CC(=O)N[C@@H](CCC(=O)O)CC(=O)O)CC(C)C)NC(=O)[C@@H]1CCCC[C@H]1N,?,/,.,.
COc1ccc(-n2nc(C(=O)NCC(=O)N3CCN(c4ccccn4)CC3)c3ccccc3c2=O)cc1OC,.,/,.,/
COc1ccccc1NC(=S)N(Cc1ccc(C(=O)O)cc1)Cc1ccc(OC)c(OC)c1,.,/,.,/
O=C1c2sc3nc4ccccc4n3c2C(=O)N1c1ccccc1Cl,16µM,.,?,14µM
CC(=O)/C=C\c1cn(-c2ncc(C(F)(F)F)cc2Cl)c2ccccc12,.,-124,.,32µM
O=C(O)C[C@H](S)C(=O)O,.[13.5 µM],/,/,.
CCn1c(=S)[nH]c2nc3c(cc2c1=O)CCCC3,.,.,.,.
CN=C(NC#N)NCCSC[C@H]1N=CN=C1C,.,/,.,.
Cc1cccc(NC(=O)Cn2cnc3sc(C)c(S(=O)(=O)N4CCC(C)CC4)c3c2=O)n1,.,-100,.,.
CCN1CCN(C(=O)c2ccc(CN(c3ccccc3)S(=O)(=O)c3ccccc3)cc2)CC1,.,?,.,14µM
CO/C=C\C=C/c1nnn(-c2ccc(Cl)cc2)n1,25µM,-94,25µM,.
COc1ccc(N=NC2=C(O)CC(C)(C)CC2=O)cc1,0.89µM,.,.,32µM
Cc1ccc(C(=O)OCC(=O)Nc2cccc(S(=O)(=O)NC3=NCCCCC3)c2)c(C)c1,.,/,.,/
SMILES,ALDH1A1 block,PNC assembly inh,JMJD2E inh,HPGD inh
COC(=O)c1ccc(OC(=O)C23CCC(C)(C(=O)O2)C3(C)C)cc1 (centres undefined),.,/,.,/
CCc1cc(C(C)=O)c(O)cc1OCCCCCC(C)(C)c1nn[nH]n1,?,/,.,20µM
Cc1c(C(=O)OCC2CCCO2)[nH]c2c1C(=O)CC(c1ccco1)C2 (centres undefined),7.1µM,.,?,?
COc1cccc(-n2nnnc2SCC(=O)Nc2nc3c(s2)CCCC3)c1,?,?,.,25µM
Cc1nn(C)c(C(=O)NNC(=S)NCc2ccco2)c1Cl,.,.,.,35µM
c1csc(-c2nn3c(Cn4cnc5ccccc54)nnc3s2)c1,?,?,.,?
Cc1ccc(/C=N/N2CCN(Cc3ccc(Cl)cc3)CC2)o1,7.94µM,.,.,.
CNC(=O)c1sc(=S)n(-c2ccc(OC)cc2)c1N,.,/,.,/
N#Cc1nc(-c2ccco2)oc1NCCc1ccccc1,?,.,?,?
CCOC(=O)c1c(C)[nH]c(C(=O)COC(=O)c2oc3ccccc3c2C)c1C,.,.,.,.
CC(Oc1cc(F)ccc1[N+](=O)[O-])C(=O)N(C)CC(=O)Nc1ccccc1C(F)(F)F (centres undefined),.,/,.,/
CCS(=O)(=O)c1ccc(N=Nc2ccc(O)c3ncccc23)c(OC)c1,.,/,14µM,/
CC1=C(C(=O)OCC2CCCO2)C(c2ccc(Cl)c(Cl)c2)NC(=O)N1 (centres undefined),.,/,.,/
O=C(O)[C@H](Cc1ccccc1)N1C(=O)c2ccccc2C1=O,?,/,/,.

# Assay outcomes: PubChem, National Center for Advancing Translational Sciences (NCATS)
